Results filed as inconclusive are left out. Activity calls are given as the source filed them. The call rests on the fitted dose curve; in most records, active means well fitted cell-killing curve with a large enough effect; inconclusive means small, poorly fitted or top-dose-only effect, or effect the other way; inactive means no such curve, though single readings can be large or run the other way.
Assay: Quantitative High-Throughput drug screen in 47 multiple myeloma cell lines against the NCATS MIPE library collection: AMO1_DSMZ cell viability assay (AID 1918927; further: nearly all actives have a fitted effect of over 30% in size)
Conditions: AMO1 myeloma cells viability, CellTiter-Glo ATP luminescence, 48 h; series mostly up to 45.8 µM
Source text: PI: Beverly A. Mock Ph.D.
Laboratory of Cancer Biology and Genetics,
Center for Cancer Research, National Cancer Institute,
National Institute of Health, Bethesda, Maryland
Drug resistance and disease progression are common in multiple myeloma (MM) patients, underscoring the need for new therapeutic combinations. […] We hypothesized that effective combinations would reduce MYC expression and enhance p16 activity. […] These preclinical data identify potentially useful drug combinations for evaluation in drug-resistant MM and reveal potential mechanisms of combined drug sensitivity.
Described herein is the primary MIPE qHTS used to cherrypick compounds. Validated compounds were then further tested for potential synergistic activiy.
[1] Peat TJ, Gaikwad SM, Dubois W, Gyabaah-Kessie N, Zhang S, Gorjifard S, Phyo Z, Andres M, Hughitt VK, Simpson RM, Miller MA, Girvin AT, Taylor A, Williams D, D'Antonio N, Zhang Y, Rajagopalan A, Flietner E, Wilson K, Zhang X, Shinn P, Klumpp-Thomas C, McKnight C, Itkin Z, Chen L, Kazandijian D, Zhang J, Michalowski AM, Simmons JK, Keats J, Thomas CJ, Mock BA. Drug combinations identified by high-throughput screening promote cell cycle transition and upregulate Smad pathways in myeloma. Cancer Lett. 2023 Aug 1;568:216284. doi: 10.1016/j.canlet.2023.216284. Epub 2023 Jun 24. PMID: 37356470; PMCID: PMC10408729.
SEQUENCE No. (e.g., 1, 2, 3, etc.); […] (e.g., Cells, Incubation, Reagent, etc.); VALUE and DESCRIPTION.
1; Cells; 5 uL; white, solid bottom 1536-well Greiner assay plate.
2; Compounds; 23 nL; Kalypsis pin tool (Wako USA) equipped with a 1536-well pin head to transfer to the assay plates.
3; Incubation; 48 hours; 37C incubation.
4; Reagent;5uL; CellTiter Glo (Promega).
5; Detector; 425V; Luminescence; Viewlux PerkinElmer.
NOTES (numbers refer to Sequence numbers above)
1. The cell-based screening methods employed in this study were like those previously published. Briefly, the corresponding myeloma cell lines were screened in 1,536-well plates with 500 cells, 5-uL per well for inhibition of cell viability (assessed by measuring ATP levels with CellTiterGlo).
2. NCATS MIPE 4.0 library of approved and investigational drugs were added using the Kalypsis pin tool. Wells treated with DMSO only for 100% viability and media only wells for 0% viability were used as controls.
3. The assay plates were covered and incubated for 48 hours in a 37C, 5% CO2 incubator with controlled humidity.
4. After 48 hours, CellTilter-GloTM luminescent substrate mix (Promega) reagent was added to the assay plate and plates we incubated for 5 min at room temperature.
5. Signal was measured as median relative luminescence units on a ViewLux (PerkinElmer) multiplate reader.
[1] Heske CM, Davis MI, Baumgart JT, Wilson K, Gormally MV, Chen L, Zhang X, Ceribelli M, Duveau DY, Guha R, Ferrer M, Arnaldez FI, Ji J, Tran HL, Zhang Y, Mendoza A, Helman LJ, Thomas CJ. Matrix Screen Identifies Synergistic Combination of PARP Inhibitors and Nicotinamide Phosphoribosyltransferase (NAMPT) Inhibitors in Ewing Sarcoma. Clin Cancer Res. 2017 Dec 1;23(23):7301-7311. doi: 10.1158/1078-0432.CCR-17-1121. Epub 2017 Sep 12. PMID: 28899971; PMCID: PMC6636827.
Potency means the concentration at half of the fitted maximal effect.

SMILES	Potency
CN(C)c1ccccc1CN1CCCN(Cc2ccccc2N(C)C)C1c1ccncc1	16.6 µM (active)
Nc1[nH]nc2nnc(-c3c(-c4ccccc4)nn4ccccc34)cc12	1.66 µM (active)
O=C(Nc1ncc(SCCN2CCCC2)s1)[C@]1(c2ccc(S(=O)(=O)C3CC3)cc2)C[C@@H]1C1CCCCC1	8.33 µM (active)
CS(=O)(=O)c1ccc(C2=C(c3ccccc3)C(=O)OC2)cc1	inactive
Cn1c(=O)c(-c2c(Cl)cccc2Cl)cc2cnc(Nc3cccc(C(=O)O)c3)nc21	0.469 µM (active)
OC1CCC(Nc2ncc3nc(Nc4c(F)cc(F)cc4F)n([C@@H]4CCOC4)c3n2)CC1 (stereo not given in full)	16.6 µM (active)
N#CC(c1ccc(Cl)cc1)c1c(Cl)cc(-n2ncc(=O)[nH]c2=O)cc1Cl (stereo not given)	5.26 µM (active)
CC(C)CNc1ccnc(NCc2csc(-c3ccccc3)n2)n1	10.5 µM (active)
O=C(O)c1ccc(O)c2ncc(N3CCOCC3)cc12	20.9 µM (active)
CNc1nc(Nc2ccc(C(=O)N3CCOCC3)cc2OC)ncc1Cl	inactive
CN1CC(=O)NC1=NC(=O)Nc1cccc(Cl)c1	inactive
CC(=O)OCC(=O)[C@@]12OC(C)(C)O[C@H]1C[C@H]1[C@@H]3C[C@H](F)C4=CC(=O)C=C[C@]4(C)[C@@]3(F)[C@@H](O)C[C@@]12C	inactive
Cc1cc2c(cc1C1(c3ccc(C(=O)O)cn3)CC1)C(C)(C)CCC2(C)C	5.26 µM (active)
CO[C@H]1O[C@@H]2O[C@@]3(C)CC[C@@H]4[C@@H](C)CC[C@@H]([C@H]1C)[C@@]24OO3	1.87 µM (active)
C[C@@H]1[C@H](C)CC[C@]2(C(=O)O)CC[C@]3(C)C(=CC[C@@H]4[C@@]5(C)CC[C@H](O)C(C)(C)[C@H]5CC[C@]43C)[C@@H]12	inactive
CCCCCCCCCCCCCCCC(=O)O[C@H]1[C@@H](O)[C@@H](O)[C@@H]([C@H](NC(=O)[C@@H]2C[C@@H](CCC)CN2C)[C@H](C)Cl)O[C@@H]1SC	inactive
CCNC(=O)Nc1ccc(Oc2ncnc(N)c2C=NOC)cc1Cl	2.96 µM (active)
N#CC(=C1Nc2ccccc2S1)c1ccnc(OCc2ccc(CN3CCOCC3)cc2)n1	0.0332 µM (active)
CCOC(=O)N1CCN([N+]([O-])=NOc2cc(ON=[N+]([O-])N3CCN(C(=O)OCC)CC3)c([N+](=O)[O-])cc2[N+](=O)[O-])CC1	inactive
O=C(NC[C@H](O)CO)c1ccncc1Nc1ccc(I)cc1F	5.26 µM (active)

SMILES	Potency
CC(=O)O[C@]1(C(C)=O)CC[C@H]2[C@@H]3C=C(Cl)C4=CC(=O)[C@@H]5C[C@H]5[C@]4(C)[C@@H]3CC[C@@]21C	10.5 µM (active)
CCc1cccc(CC)c1NC(=O)N1Cc2[nH]nc(NC(=O)c3ccc(N4CCN(C)CC4)cc3)c2C1	7.43 µM (active)
CCOC(=O)[C@H]1O[C@H]1C(=O)N[C@@H](CC(C)C)C(=O)NCCC(C)C	inactive
CN1CC(=O)N2C(Cc3c([nH]c4ccccc34)[C@H]2c2ccc3c(c2)OCO3)C1=O (stereo not given in full)	inactive
Cc1c(-c2cccc3c(CCCOc4cccc5ccccc45)c(C(=O)O)n(Cc4cccnc4)c23)c(COc2ccc(N3CCN([S+](=O)([O-])N(C)C)CC3)cc2)nn1C	inactive
CCC[C@H](Nc1nc(-c2ccc(NC(=O)NCC)c(OC)c2)ncc1C)c1cccnc1	0.001 µM (active)
C[C@@H](NC(=O)c1ncnc(N)c1Cl)c1ncc(C(=O)Nc2cc(C(F)(F)F)c(Cl)cn2)s1	10.5 µM (active)
CC(=O)N1CCN(c2ccc(OCc3nn(C)c(C)c3-c3cccc4c(CCCOc5cc(C)c(Cl)c(C)c5)c(C(=O)O)n(Cc5cccnc5)c34)cc2)CC1	6.62 µM (active)
O=c1cc(-c2ccc(O)c(O)c2)oc2cc(O)cc(O)c12	inactive
COc1cc(N2CCN(C)CC2)ccc1Nc1nc(N)c(C(=O)c2c(Cl)cccc2Cl)s1	18.7 µM (active)
N#Cc1c(N(CC(=O)O)CC(=O)O)sc(C(=O)O)c1CC(=O)O	8.33 µM (active)
Oc1cc(O)cc(C=Cc2ccc(O)c(O)c2)c1	11.8 µM (active)
O=C(CCCN1CCN(c2ccc(F)cc2)CC1)NC1c2ccccc2CSc2ccccc21 (stereo not given)	6.62 µM (active)
OC[C@H]1O[C@@H](OCCc2ccc(O)cc2)[C@H](O)[C@@H](O)[C@H]1O	inactive
CC=C1C2C=C(C)CC1(N)c1ccc(=O)[nH]c1C2 (stereo not given)	inactive
Cc1cc(NC(=O)Nc2ccc(N(C)C)cc2)c2cc(F)cc(F)c2n1	inactive
CCN(CC)CCCCNc1nc2cc(Cl)c(Cl)cc2nc1-c1ccc(-c2cccs2)s1	6.62 µM (active)
CC(C)(C)c1[nH]cnc1C=c1[nH]c(=O)c(=Cc2ccccc2)[nH]c1=O	inactive
CCOc1ccccc1N=Nc1c(C)[nH]n(-c2nc(-c3ccccc3)cs2)c1=O	inactive
CC(C)(CO)[C@@H](O)C(=O)NCCC(=O)O	inactive

Source: PubChem BioAssay (NCATS)
